We go through 40 compounds from PubChem BioAssay (Tox21).

Results filed as inconclusive are left out. Activity calls are given as the source filed them. Calls come from the whole dose curve; as a rule, active = well fitted inhibition curve with a large enough effect in the repeat runs; inconclusive = weak or mixed curves; inactive = no such curve, though single readings can be large or run the other way.
% is set by controls: 0 for no effect and ±100 for the full control effect; potency is the fitted concentration of half-maximal effect.

Sequence of Cytochrome P450 3A4 (Homo sapiens) (P08684 whole entry, looked up): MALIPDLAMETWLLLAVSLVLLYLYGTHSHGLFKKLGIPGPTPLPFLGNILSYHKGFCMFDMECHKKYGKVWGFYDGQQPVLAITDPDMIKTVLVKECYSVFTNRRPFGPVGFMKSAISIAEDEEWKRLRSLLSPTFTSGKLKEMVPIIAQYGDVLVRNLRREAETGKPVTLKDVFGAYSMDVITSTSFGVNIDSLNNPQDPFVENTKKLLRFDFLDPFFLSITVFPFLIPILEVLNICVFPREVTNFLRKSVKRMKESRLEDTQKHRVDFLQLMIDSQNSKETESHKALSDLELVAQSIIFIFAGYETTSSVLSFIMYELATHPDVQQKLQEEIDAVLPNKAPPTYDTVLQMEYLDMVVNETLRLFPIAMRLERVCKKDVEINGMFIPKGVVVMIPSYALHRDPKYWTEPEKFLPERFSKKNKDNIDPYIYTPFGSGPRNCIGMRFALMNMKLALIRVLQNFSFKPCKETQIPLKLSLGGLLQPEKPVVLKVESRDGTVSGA

The target of the assay is Cytochrome P450 3A4 (Homo sapiens) (UniProt P08684). The assay can be described thus: Cytochrome P450 Family 3 Subfamily A Member 4 (CYP3A4) small molecule antagonists: luciferase reporter qHTS assay (AID 1671201). Note: nearly all actives have a fitted effect of over 50% in size. Particulars: P450-Glo CYP3A4 enzyme, luciferin luminescence, 1 h; series mostly up to 115 µM; activity change, negative = inhibition: at the top concentration. From the text:
National Center for Advancing Translational Sciences [NCATS]
U.S. Environmental Protection Agency [EPA]
National Institutes of Environmental Health Sciences [NIEHS]
National Toxicology Program [NTP]
U.S. Food and Drug Administration [FDA]
Cytochrome P450 (CYP) enzymes are membrane-bound hemeproteins that play a key role in metabolism of drugs and xenobiotics. Evaluation of the effect of chemicals on CYP isozymes is useful to minimize the adverse drug reactions and toxicities in drug development process. Tox21 chemicals were tested for their effect on CYP enzyme activities by using P450-Glo (TM) screening systems (Promega Corporation, Madison, WI). These systems provide a luminescent method containing proluciferin substrates and are converted to luciferin products by CYP isozymes. The luciferin products formed are detected with a luciferin detection reagent, and the amount of light produced is proportional to CYP activity. P450-Glo (TM) CYP3A4 screening system (Catalog. No. V9910) was used to detect the compounds that interfere in CYP3A4 activity. The positive control compound used for CYP3A4 assay is ketoconazole (Sigma-Aldrich, St. Louis, MO).
Tox21 Assay Protocol Summary:
Two ul of enzyme-substrate mix was dispensed into medium binding white/solid 1536-well plates (Greiner Bio-One North America Inc., Monroe, NC) using a BioRaptr Flying Reagent Dispenser (FRD, Beckman Coulter, Brea, CA). Compounds dissolved in DMSO and positive control (ketoconazole) were transferred to the assay plates at 23 nl using a Pintool station (Wako, San Diego, CA). The assay plates were incubated at room temperature for 10 min. Then 2 ul of NADPH regeneration solution was added to each well of the assay plates using an FRD and incubated at room temperature for 1 h. The reaction was stopped by adding 4 ul of detection reagent using an FRD and after 20 min incubation at room temperature the luminescence signal was measured using a ViewLux plate reader (Perkin Elmer, Shelton, CT). Data were expressed as relative luminescence units.
Background: In a reporter assay the amount or activity of a reporter protein is the signal.
Take `COc1cccc([C@H](O)C2CCN(CCc3ccc(F)cc3)CC2)c1OC`: the “activity change, negative = inhibition” value was 7.23% (inactive).

For the compound `OCCOc1cccc(OCCO)c1`, the “activity change, negative = inhibition” value is 6.3% (inactive). As for `CCCCCCCCC(=O)OCC(C)OC(=O)CCCCCCCC` (stereo not given), the “activity change, negative = inhibition” value is -13.8% (inactive).

Take `CC(CCl)OC(C)CCl` (stereo not given): the “activity change, negative = inhibition” value was 7.77% (inactive). For `CC(C)Oc1ccccc1O`, the “activity change, negative = inhibition” value is 3.77% (inactive). For `CC(C)=CCC[C@H](C)CCO`, the Potency was 63.3 µM (active). As to `O=C(c1ccco1)N1CCNCC1`, the “activity change, negative = inhibition” value was 6.72% [at 52.9 µM] (inactive). Still for that read-out and setting: the figure for `NCCOCCOCCN` is -12% (inactive). The same measure, in the same setting: the figure for `OCC(O)c1ccccc1` (stereo not given) is 6.04% (inactive). For the compound `COc1ccc(/C(C)=C/C(=O)O)c(OC)c1`, the “activity change, negative = inhibition” value was 11.4% [at 52.9 µM] (inactive). For `O=C1c2ccccc2C(=O)C1c1ccc2ccccc2n1`, the Potency was 1.77 µM (active). In the case of `O=C(Cl)c1ccc(F)c(Cl)c1`, the “activity change, negative = inhibition” value was 50% (inactive).

Take `CC(O)CN` (stereo not given): the “activity change, negative = inhibition” value was 1.54% (inactive).

As for `O=C(O)c1cc(C(=O)O)c(C(=O)O)cc1C(=O)O`, the “activity change, negative = inhibition” value was 21.9% (inactive). As for `C[C@H](N)C(=O)N[C@@H](C)C(=O)NC1[C@H]2CN(c3nc4c(cc3F)c(=O)c(C(=O)O)cn4-c3ccc(F)cc3F)C[C@@H]12` (stereo not given in full), the Potency is 12.3 µM (active). Same read-out and setting: the same measure for `Clc1ccccc1-c1nc(-c2ccncc2)no1`: 30.9 µM (active). In the case of `CC(C(=O)O)c1ccc(/C=C2\CCCCC2=O)cc1` (stereo not given), the “activity change, negative = inhibition” value was -3.06% [at 52.9 µM] (inactive). Same read-out and setting: the same measure for `C=CC(=O)NC(C)(C)C`: 1.61% (inactive). Regarding `CCC(CC)C(=O)O`, the “activity change, negative = inhibition” value is 0.746% (inactive). With `C=CC(=O)OCCCCCCCCCC`, the “activity change, negative = inhibition” value is 1.35% (inactive).

For the compound `CCC1=C(C)CN(C(=O)NCCc2ccc(S(=O)(=O)NC(=O)NC3CCC(C)CC3)cc2)C1=O` (stereo not given), the “activity change, negative = inhibition” value is -13.3% [at 52.9 µM] (inactive). Consider `CC(COc1ccccc1)NC(C)C(O)c1ccc(O)cc1` (stereo not given), for which the “activity change, negative = inhibition” value was 31.1% [at 52.9 µM] (inactive). Turning to `CC(CC(C#N)(c1ccccc1)C(C)C)N(C)C` (stereo not given), the Potency was 6.92 µM (active). `O=C(O)c1cccnc1Nc1cccc(C(F)(F)F)c1`: the “activity change, negative = inhibition” value is 0.768% [at 52.9 µM] (inactive). Same read-out and setting: the same measure for `CC(=O)Nc1ccn(C2COC(COC(=O)c3ccccc3)O2)c(=O)n1` (stereo not given): 0.362% [at 52.9 µM] (inactive); for `CCCCCCCCS`: 12.8% (inactive). Still for that read-out and setting: the same measure for `CCCCOC(=O)CC#N`: -34.5% (inactive); for `C1CCN(CN2CCCCC2)CC1`: -0.954% (inactive).

As to `CCOC(=O)CC(O)(CC(=O)OCC)C(=O)OCC`, the “activity change, negative = inhibition” value is 5.21% (inactive). With `O=[N+]([O-])c1ccccc1CCO`, the “activity change, negative = inhibition” value is 7.19% (inactive). Turning to `CC(C)(C)c1cc(C=O)cc(C(C)(C)C)c1O`, the “activity change, negative = inhibition” value is 0.0711% [at 52.9 µM] (inactive). Still for that read-out and setting: the figure for `Oc1ccc(Oc2ccccc2)cc1` is 7.11% (inactive).

Regarding `Sc1nc(S)nc(S)n1`, the “activity change, negative = inhibition” value was 5.59% [at 52.9 µM] (inactive). On the same count and under the same terms, the figure for `CCOC(OCC)OCC` is 2.35% (inactive). Still for that read-out and setting: the figure for `O=C(O)c1cc(C(=O)O)cc([N+](=O)[O-])c1` is 35.4% (inactive); for `COc1ccc(/C=C/S(=O)(=O)NC(=O)c2ccc(C)cc2Cl)cc1` it is 42% (inactive); for `c1ccc(-c2ccc(-c3ccccc3)cc2)cc1` it is -14.7% [at 23.6 µM] (inactive). Regarding `O=C1c2ccccc2C(=O)C1c1ccc2cc(S(=O)(=O)O)cc(S(=O)(=O)O)c2n1`, the “activity change, negative = inhibition” value is -6.69% (inactive). In the case of `O=[N+]([O-])c1ccc(Cl)cc1Cl`, the “activity change, negative = inhibition” value is 19.2% (inactive).

For the compound `CCCCOC(=O)C(C)Oc1ccc(Oc2ccc(C(F)(F)F)cn2)cc1` (stereo not given), the “activity change, negative = inhibition” value was 7.94% (inactive).
